Assay results taken from PubChem BioAssay (NCATS).
Results filed as inconclusive are left out. The source made the active and inactive calls. Unless noted, calls come from the whole dose curve; as a rule, active = well fitted curve in the direction sought with a large enough effect; inconclusive = small, poorly fitted or top-dose-only effect, or another doubt; inactive = no such curve, though single readings can be large; an effect the other way counts as inactive or inconclusive.

Assays:
[1] = biological target: Lysosomal acid glucosylceramidase (Homo sapiens) (UniProt P04062); assay: Glucocerebrosidase-p2 (AID 348; in the data active = potency below about 10 µM; note: potency is the fitted concentration of half-maximal effect); conditions: purified GBA, blue fluorogenic substrate, 40 min
Lysosomal acid glucosylceramidase (Homo sapiens), sequence (P04062 whole entry, looked up): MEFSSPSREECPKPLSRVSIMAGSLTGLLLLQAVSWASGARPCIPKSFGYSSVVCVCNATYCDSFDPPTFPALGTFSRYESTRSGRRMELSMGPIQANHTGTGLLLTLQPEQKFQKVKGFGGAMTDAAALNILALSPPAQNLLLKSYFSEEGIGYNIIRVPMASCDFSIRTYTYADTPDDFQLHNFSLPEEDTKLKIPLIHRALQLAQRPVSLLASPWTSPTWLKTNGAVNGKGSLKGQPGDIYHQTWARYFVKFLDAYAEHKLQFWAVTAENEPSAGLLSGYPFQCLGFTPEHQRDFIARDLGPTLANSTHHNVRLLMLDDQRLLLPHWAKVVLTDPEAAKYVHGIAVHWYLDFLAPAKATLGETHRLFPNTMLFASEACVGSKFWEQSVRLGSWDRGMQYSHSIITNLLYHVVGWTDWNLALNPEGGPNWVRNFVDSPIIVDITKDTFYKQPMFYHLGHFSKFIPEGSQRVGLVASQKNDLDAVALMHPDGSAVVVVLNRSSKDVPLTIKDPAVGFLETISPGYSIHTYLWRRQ
Procedure, shortened: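 Normal human glucocerebrosidase (0.2 nM) with blue fluorogenic substrate (80 uM final) in citrate/phosphate pH 5.9 with 10mM sodium taurocholate, 0.01% tween-20; 40 min RT, NaOH/glycine stop; fluorescence Ex 365/Em 440; AC50 from a titration from 0.6 nM upwards.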

[2] = biological target: Cytochrome P450 1A2 (Homo sapiens) (UniProt P05177); assay: p450-cyp1a2 (AID 410; calls by dose curve; note: potency is the fitted concentration of half-maximal effect); conditions: recombinant CYP1A2, luciferin-ME demethylation, luminescence; series mostly up to 57 µM
Cytochrome P450 1A2 (Homo sapiens), sequence (P05177 whole entry, looked up): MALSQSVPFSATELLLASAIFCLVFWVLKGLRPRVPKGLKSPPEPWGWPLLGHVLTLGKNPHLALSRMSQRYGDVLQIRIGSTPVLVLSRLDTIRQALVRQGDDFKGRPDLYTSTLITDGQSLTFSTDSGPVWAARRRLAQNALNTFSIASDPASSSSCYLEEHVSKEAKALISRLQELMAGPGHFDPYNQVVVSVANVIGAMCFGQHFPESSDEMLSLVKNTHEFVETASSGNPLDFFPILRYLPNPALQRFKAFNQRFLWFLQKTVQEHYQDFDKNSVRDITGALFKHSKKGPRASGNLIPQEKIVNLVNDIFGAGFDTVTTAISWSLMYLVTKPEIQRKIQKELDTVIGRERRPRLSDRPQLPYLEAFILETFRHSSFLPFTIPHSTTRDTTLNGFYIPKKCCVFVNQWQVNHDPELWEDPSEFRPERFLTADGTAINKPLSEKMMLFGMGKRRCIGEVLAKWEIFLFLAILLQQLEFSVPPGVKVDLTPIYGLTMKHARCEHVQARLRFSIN
Procedure, shortened: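 Luminescent demethylation readout: Luciferin-ME (100uM, equal to Km) turned over by 20nM CYP1A2 for 60 min at room temperature after NADPH regeneration addition, following 10 min compound preincubation. Normalization used 57 uM furafylline as full inhibition.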

[3] = NFAT Signaling Pathway (AID 444; active = well fitted curve in either direction with a large enough effect, not every such curve was filed as active;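 note: carbachol stimulus at about its EC50 of 1 µM final; % is set by controls: 0 for no effect and ±100 for the full control effect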); conditions: Jurkat NFAT-bla M1, carbachol, beta-lactamase ratio, 5 h; at 7.69 µM (top of the series) unless noted
Procedure, shortened: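 Jurkat cells with NFAT-driven β-lactamase reporter and co-expressed M1 receptor, stimulated with carbachol (final 1 uM, ~EC50), compound titration, 5 h at 37 °C. CCF4 loaded 1 h at RT; 460/530 nm ratio gave %activity and AC50.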

[4] = Stat Signaling Pathway (AID 446; active = well fitted curve in either direction with a large enough effect, not every such curve was filed as active;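 note: ME-180 cervical cancer cells given 40 pM IL-6 alongside compound; SIE-controlled beta-lactamase reporter measured as 460/530 nm FRET emission ratio; % is set by controls: 0 for no effect and ±100 for the full control effect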); conditions: ME-180 SIE beta-lactamase reporter, IL-6 stimulated, 5 h; at 7.69 µM (top of the series) unless noted
Procedure, shortened: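 FRET read-out (405 nm excitation, 460/530 nm emission) of a beta-lactamase reporter under a STAT-inducible element in ME-180 cervical carcinoma cells. Cells with compound receive 40 pM IL-6 for 5 h. Values are normalised to AC90 stimulation and AC90 JAK-inhibitor controls.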

[5] = biological target: Glucocorticoid receptor (Homo sapiens) (UniProt P04150); assay: GR-GFP Redistribution (AID 450;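 active = compounds whose dose series gives a full or clear partial fitted curve of increased nuclear translocation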; note: potency is the fitted concentration of half-maximal effect); conditions: U2OS GR-GFP nuclear translocation, laser cytometry, 2 h
Glucocorticoid receptor (Homo sapiens), sequence (P04150 whole entry, looked up, the tested form may be a part): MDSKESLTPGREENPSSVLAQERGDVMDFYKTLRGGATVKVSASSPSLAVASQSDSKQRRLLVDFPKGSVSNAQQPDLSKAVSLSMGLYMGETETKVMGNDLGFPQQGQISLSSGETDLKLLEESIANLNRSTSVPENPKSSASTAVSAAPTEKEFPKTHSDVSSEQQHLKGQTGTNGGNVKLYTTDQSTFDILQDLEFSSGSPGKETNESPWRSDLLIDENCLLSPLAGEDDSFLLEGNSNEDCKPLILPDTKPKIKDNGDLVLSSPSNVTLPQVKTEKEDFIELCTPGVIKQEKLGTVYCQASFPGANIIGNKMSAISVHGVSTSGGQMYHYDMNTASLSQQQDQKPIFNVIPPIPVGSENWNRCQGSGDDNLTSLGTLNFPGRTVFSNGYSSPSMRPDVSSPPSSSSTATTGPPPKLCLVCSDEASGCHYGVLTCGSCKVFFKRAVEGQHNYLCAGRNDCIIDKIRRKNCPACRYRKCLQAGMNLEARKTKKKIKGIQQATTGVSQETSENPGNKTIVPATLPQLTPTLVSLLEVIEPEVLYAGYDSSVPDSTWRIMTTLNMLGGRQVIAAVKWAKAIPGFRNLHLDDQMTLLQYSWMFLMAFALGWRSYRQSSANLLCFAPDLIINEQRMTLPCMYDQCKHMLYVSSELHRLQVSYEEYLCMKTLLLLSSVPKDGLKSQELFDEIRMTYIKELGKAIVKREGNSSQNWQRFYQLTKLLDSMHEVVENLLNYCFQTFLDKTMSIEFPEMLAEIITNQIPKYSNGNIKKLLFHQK

[6] = biological target: Glucocorticoid receptor (Homo sapiens) (UniProt P04150); assay: GR-EFC Redistribution (AID 451; calls by dose curve; note: potency is the fitted concentration of half-maximal effect); conditions: CHO-K1 GR-EFC translocation, beta-gal luminescence, 2 h
Procedure, shortened: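 CHO-K1 cells expressing nuclear EA and GR-ED fragments of b-gal; compounds titrated up to 46 uM final, 2 h at 37 C. GR nuclear translocation read as complemented b-gal luminescence after 1 h RT detection.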

[7] = biological target: Mitogen-activated protein kinase 10 (Mus musculus) (UniProt Q61831); assay: JNK3 AlphaScreen Assay (AID 530; active = well fitted curve in either direction with a large enough effect, not every such curve was filed as active;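 note: kinase came from lysate of stimulated human HepG2 cells; signal reports phosphorylation of biotinylated GST-cJun 1-79 at Ser73 with 10 µM ATP; % is set by controls: 0 for no effect and ±100 for the full control effect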); conditions: JNK3 lysate, c-Jun phosphorylation; series mostly up to 57.1 µM
Procedure, shortened: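 Activity was read by AlphaScreen after JNK3-containing HepG2 lysate (cytokine pre-activated) phosphorylated biotinylated GST-cJun with 10 uM ATP at room temperature. Phospho-Ser73 cJun antibody with Protein-A acceptor beads provided detection.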

[8] = biological target: 3',5'-cyclic-AMP phosphodiesterase 4B (Homo sapiens) (UniProt Q07343); assay: qHTS Assay for Inhibitors of PDE-IV (AID 607; active = well fitted activation curve with a large enough effect in the main read-out, with a control signal flat, not every such curve was filed as active; note: % of control where 0% means no effect); conditions: HEK293 ACTOne CNG channel cells, membrane potential fluorescence; series mostly up to 22.9 µM
3',5'-cyclic-AMP phosphodiesterase 4B (Homo sapiens), sequence (Q07343 whole entry, looked up): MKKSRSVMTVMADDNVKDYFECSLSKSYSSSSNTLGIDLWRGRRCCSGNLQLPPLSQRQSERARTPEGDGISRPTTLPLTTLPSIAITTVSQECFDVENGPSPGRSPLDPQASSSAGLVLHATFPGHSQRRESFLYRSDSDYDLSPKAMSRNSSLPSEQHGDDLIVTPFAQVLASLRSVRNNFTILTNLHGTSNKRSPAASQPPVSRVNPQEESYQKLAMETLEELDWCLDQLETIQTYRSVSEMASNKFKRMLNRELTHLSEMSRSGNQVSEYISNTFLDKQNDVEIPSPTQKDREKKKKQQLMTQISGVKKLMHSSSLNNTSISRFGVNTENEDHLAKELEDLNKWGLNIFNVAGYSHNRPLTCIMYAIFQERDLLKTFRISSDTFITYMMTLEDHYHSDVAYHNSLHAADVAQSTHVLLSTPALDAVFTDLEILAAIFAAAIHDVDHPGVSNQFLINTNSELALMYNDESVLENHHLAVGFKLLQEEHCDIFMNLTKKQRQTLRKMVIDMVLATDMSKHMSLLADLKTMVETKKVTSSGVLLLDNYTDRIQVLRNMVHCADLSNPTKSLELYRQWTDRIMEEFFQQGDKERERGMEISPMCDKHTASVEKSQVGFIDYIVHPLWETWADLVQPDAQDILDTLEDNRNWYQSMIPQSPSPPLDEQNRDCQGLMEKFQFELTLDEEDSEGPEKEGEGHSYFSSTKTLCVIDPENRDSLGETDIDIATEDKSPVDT
Procedure, shortened: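 Cell-based read-out of cAMP via a modified cyclic nucleotide-gated channel and membrane potential dye (535/590 nm) in HEK293 cells expressing PDE4 endogenously. Compounds tested up to 22.9 uM final; 100 uM RO 20-1724 reference.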

[9] = biological target: Cytochrome P450 3A4 (Homo sapiens) (UniProt P08684); assay: qHTS Assay for Activators of Cytochrome P450 3A4 (AID 885); conditions: recombinant CYP3A4, Luciferin-PPXE luminescence, 60 min; series mostly up to 57.1 µM; note: nearly all actives have a fitted effect of over 65% in size
Cytochrome P450 3A4 (Homo sapiens), sequence (P08684 whole entry, looked up): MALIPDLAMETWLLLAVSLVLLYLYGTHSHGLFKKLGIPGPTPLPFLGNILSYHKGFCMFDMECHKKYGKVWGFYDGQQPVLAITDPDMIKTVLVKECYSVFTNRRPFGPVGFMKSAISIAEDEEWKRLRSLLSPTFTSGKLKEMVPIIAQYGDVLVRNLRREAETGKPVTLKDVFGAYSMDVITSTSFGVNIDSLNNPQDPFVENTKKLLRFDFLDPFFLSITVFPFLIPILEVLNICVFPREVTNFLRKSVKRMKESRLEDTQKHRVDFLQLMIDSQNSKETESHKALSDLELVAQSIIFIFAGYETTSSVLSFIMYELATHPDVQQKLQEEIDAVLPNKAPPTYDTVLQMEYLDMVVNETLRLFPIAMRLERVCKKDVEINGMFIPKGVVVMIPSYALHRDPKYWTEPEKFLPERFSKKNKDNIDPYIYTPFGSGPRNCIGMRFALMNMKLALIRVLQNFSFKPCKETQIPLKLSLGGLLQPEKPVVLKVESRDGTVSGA
Procedure, shortened: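 Luminescent readout of luciferin formed from 25 uM Luciferin-PPXE (KM level) by 20 nM CYP3A4 in 200 mM KPO4, with 60 min NADPH-driven reaction at room temperature after 10 min compound exposure. Ketoconazole (57 uM) defined 100% inhibition.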

[10] = biological target: Dual specificity protein kinase CLK4 (Homo sapiens) (UniProt Q9HAZ1); assay: qHTS Assay for Inhibitors of CDC-like Kinase 4 (Kinase-Glo Assay) (AID 1770); conditions: recombinant Clk4, Kinase-Glo ATP depletion luminescence; series mostly up to 66.7 µM; note: nearly all actives have a fitted effect of over 65% in size; note: potency is the fitted concentration of half-maximal effect
Dual specificity protein kinase CLK4 (Homo sapiens), sequence (Q9HAZ1 whole entry, looked up): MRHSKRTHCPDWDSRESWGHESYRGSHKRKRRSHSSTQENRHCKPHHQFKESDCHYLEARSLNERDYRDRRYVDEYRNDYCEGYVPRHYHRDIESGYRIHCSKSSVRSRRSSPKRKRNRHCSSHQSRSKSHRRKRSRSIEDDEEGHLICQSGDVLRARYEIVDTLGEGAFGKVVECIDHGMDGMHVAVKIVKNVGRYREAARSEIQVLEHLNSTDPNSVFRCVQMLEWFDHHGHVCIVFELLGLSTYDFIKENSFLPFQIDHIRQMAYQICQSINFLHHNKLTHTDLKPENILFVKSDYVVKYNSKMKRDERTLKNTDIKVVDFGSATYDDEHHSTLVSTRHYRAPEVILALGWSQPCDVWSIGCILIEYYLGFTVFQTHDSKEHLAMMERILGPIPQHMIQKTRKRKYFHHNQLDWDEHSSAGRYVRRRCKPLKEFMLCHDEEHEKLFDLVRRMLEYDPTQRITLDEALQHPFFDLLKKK
Procedure, shortened: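 Recombinant human Clk4 (25 nM) phosphorylated RS repeat peptide (100 uM) with 1 uM ATP in Tris pH 7.5/MgCl2/EGTA/DTT/Triton buffer for 4.5 h at room temperature. Residual ATP was quantified by Kinase-Glo luciferase luminescence.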

[11] = biological target: Dual specificity protein kinase CLK4 (Homo sapiens) (UniProt Q9HAZ1); assay: qHTS Assay for Inhibitors of CDC-like Kinase 4 (ADP-Glo Assay) (AID 1771); conditions: recombinant CLK4, ADP-Glo luminescence; series mostly up to 80 µM; note: nearly all actives have a fitted effect of over 70% in size; note: potency is the fitted concentration of half-maximal effect
Procedure, shortened: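 ADP production was read by ADP-Glo luminescence after residual ATP depletion, following 1 h room-temperature reaction of 25 nM Clk4, 1 uM ATP and 100 uM RS peptide with MgCl2, EGTA, DTT and Triton X-100.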

[12] = biological target: Ubiquitin carboxyl-terminal hydrolase 1 (Homo sapiens) (UniProt O94782); assay: Inhibitors of USP1/UAF1: Pilot qHTS (AID 504865); conditions: purified USP1/UAF1, Ub-rhodamine cleavage fluorescence; series mostly up to 54.9 µM;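 note: rhodamine fluorescence freed from ubiquitin-rhodamine substrate followed over time; top concentration of the series differs between compounds; % is set by controls: 0 for no effect and ±100 for the full control effect; nearly all actives have a fitted effect of over 35% in size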
Ubiquitin carboxyl-terminal hydrolase 1 (Homo sapiens), sequence (O94782 whole entry, looked up): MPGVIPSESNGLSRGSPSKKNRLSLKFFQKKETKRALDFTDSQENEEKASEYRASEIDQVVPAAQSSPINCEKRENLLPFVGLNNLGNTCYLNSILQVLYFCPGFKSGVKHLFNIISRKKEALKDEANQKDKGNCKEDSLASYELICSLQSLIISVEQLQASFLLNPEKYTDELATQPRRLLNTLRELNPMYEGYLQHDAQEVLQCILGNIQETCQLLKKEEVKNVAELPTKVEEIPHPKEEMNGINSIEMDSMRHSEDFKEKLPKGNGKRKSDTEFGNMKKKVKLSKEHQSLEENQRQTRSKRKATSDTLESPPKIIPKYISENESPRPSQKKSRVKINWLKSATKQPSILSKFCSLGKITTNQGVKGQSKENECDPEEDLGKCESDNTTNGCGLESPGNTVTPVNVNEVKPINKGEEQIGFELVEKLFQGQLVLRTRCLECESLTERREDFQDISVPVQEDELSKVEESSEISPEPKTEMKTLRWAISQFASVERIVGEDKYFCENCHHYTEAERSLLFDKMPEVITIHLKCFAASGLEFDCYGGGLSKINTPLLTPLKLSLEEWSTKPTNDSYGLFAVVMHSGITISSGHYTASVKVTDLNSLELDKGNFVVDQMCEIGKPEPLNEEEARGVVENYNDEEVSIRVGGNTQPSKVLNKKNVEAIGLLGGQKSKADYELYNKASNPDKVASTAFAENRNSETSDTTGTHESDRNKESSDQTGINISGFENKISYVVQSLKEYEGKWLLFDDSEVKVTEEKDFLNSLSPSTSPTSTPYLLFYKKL
Procedure, shortened: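 USP1/UAF1 complex (1nM) preincubated with compound 15 min at room temperature, then Ub-Rho substrate (150nM final) added. Fluorescence read kinetically at 480/540 nm, 6 reads every 60 seconds. Buffer: 50mM HEPES pH 7.8, 0.5mM EDTA, 0.1 mg/ml BSA, 1mM TCEP, 0.01% Tween-20.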

[13] = Primary qHTS for small molecule stabilizers of the endoplasmic reticulum resident proteome: Secreted ER Calcium Modulated Protein (SERCaMP) assay (AID 1508630); conditions: SH-SY5Y GLuc-SERCaMP (Gaussia luciferase released on ER calcium loss) secretion, thapsigargin, luminescence; series mostly up to 38.4 µM; note: % is set by controls: 0 for no effect and ±100 for the full control effect
Procedure, shortened: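 The SH-SY5Y reporter protocol was run at 3 concentrations up to 38.3 uM (primary) or 11 concentrations (follow-up): 16 h compound, 100 nM thapsigargin for 4 h, then extracellular luciferase luminescence.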

[14] = biological target: Cytochrome P450 2C19 (Homo sapiens) (UniProt P33261); assay: qHTS Assay for Inhibitors and Substrates of Cytochrome P450 2C19 (AID 899); conditions: recombinant CYP2C19, luciferin-H EGE luminescence; series mostly up to 57.1 µM; note: potency is the fitted concentration of half-maximal effect; nearly all actives have a fitted effect of over 60% in size
Cytochrome P450 2C19 (Homo sapiens), sequence (P33261 whole entry, looked up): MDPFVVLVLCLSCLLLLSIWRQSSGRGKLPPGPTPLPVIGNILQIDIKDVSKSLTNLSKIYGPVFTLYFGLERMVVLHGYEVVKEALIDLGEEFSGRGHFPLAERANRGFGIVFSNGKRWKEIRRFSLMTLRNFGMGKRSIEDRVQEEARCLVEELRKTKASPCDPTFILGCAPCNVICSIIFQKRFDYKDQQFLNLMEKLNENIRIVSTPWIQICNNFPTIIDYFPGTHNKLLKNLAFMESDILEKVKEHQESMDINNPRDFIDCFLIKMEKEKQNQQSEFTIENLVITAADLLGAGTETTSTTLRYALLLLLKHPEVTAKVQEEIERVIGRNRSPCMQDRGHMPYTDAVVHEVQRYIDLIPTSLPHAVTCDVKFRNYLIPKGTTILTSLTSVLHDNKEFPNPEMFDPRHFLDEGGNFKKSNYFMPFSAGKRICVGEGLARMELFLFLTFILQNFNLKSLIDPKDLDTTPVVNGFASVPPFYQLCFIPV
Procedure, shortened: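 5 nM human CYP2C19 with 10uM Luciferin-H EGE (at KM) in 50mM KPO4, compound preincubated 10 min at 37C, then NADPH regeneration for 60 min at 37C. Luciferin read by luminescence after detection reagent; normalized to 57uM ketoconazole as full inhibition.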

[15] = AP1 Signaling Pathway (AID 357; active = well fitted curve in either direction with a large enough effect, not every such curve was filed as active); conditions: ME-180 (cervical carcinoma) AP-1-bla reporter, EGF-induced, beta-lactamase ratio, 5 h; at 7.69 µM (top of the series) unless noted
Procedure, shortened: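 Titration-series screen for positive or negative modulators of EC50 EGF-induced signaling in ME-180 cells carrying an AP-1-driven beta-lactamase reporter. After 5 hours at 37 degrees Celsius, CCF4 460nm/530nm emission ratio gave %Activity; AC50 values derived.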

[16] = biological target: Cytochrome P450 3A4 (Homo sapiens) (UniProt P08684); assay: qHTS Assay for Inhibitors and Substrates of Cytochrome P450 3A4 (AID 884); conditions: recombinant CYP3A4, Luciferin-PPXE luminescence; series mostly up to 57.1 µM; note: potency is the fitted concentration of half-maximal effect; nearly all actives have a fitted effect of over 50% in size
Procedure, shortened: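 Luminescent readout of luciferin produced by CYP3A4 (20 nM) dealkylation of Luciferin-PPXE, 25 uM (its KM). NADPH-driven reaction ran 60 min at RT after 10 min compound preincubation; data scaled to 57 uM ketoconazole as 100% inhibition.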

[17] = biological target: Dual specificity protein kinase CLK4 (Homo sapiens) (UniProt Q9HAZ1); assay: qHTS Assay for Inhibitors of CDC-like Kinase 4 (ADP-FP Assay) (AID 1795); conditions: Transcreener ADP fluorescence polarization; series mostly up to 50 µM; note: % is set by controls: 0 for no effect and ±100 for the full control effect; nearly all actives have a fitted effect of over 60% in size
Procedure, shortened: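 Recombinant human Clk4 (6.25 nM) phosphorylated RS repeat peptide (100 uM) with 1 uM ATP in Tris pH 7.5/MgCl2/EGTA/DTT/Triton buffer for one hour. ADP was quantified by Transcreener competitive fluorescence polarization against an ADP calibration curve.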

COc1ccc(Oc2ncc3nc(-c4ccc(F)cc4)c(=O)n(Cc4cccs4)c3n2)cc1
active: Potency [2] 5.01 µM
inactive: Potency [1] > 11.4 µM | activity change, negative = inhibition [3] -29.2% | activity, negative = inhibition [4] -8.36% | Potency [5] > 9.22 µM | Potency [6] > 46 µM | Potency [7] | Potency [8] | Potency [9] | Potency [10] | Potency [11] | Potency [12] | outcome [13]

O=c1c(-c2cc(F)cc(F)c2)nc2cnc(N3CCNCC3)nc2n1Cc1ccc(F)cc1
inactive: Potency [1] > 11.4 µM | Potency [5] > 9.22 µM | Potency [6] > 46 µM | Potency [7] | Potency [8] | Potency [10] | Potency [11] | outcome [13]

CS(=O)(=O)Nc1cccc(-c2nccc(NCc3cccs3)n2)c1
active: Potency [10] 28.2 µM | Potency [11] 35.5 µM
inactive: Potency [1] > 11.4 µM | activity change, negative = inhibition [3] 14.7% | activity, negative = inhibition [4] -12.9% | Potency [5] > 46 µM | Potency [6] > 46 µM | Potency [7] | Potency [8] | Potency [12] | outcome [13]

O=c1cnc2cnc(Oc3cccc(Cl)c3)nc2n1CCc1ccccc1
active: Potency [10] 2.24 µM | Potency [11] 3.55 µM
inactive: activity, negative = inhibition [4] -20.1% | Potency [5] > 9.22 µM | Potency [6] > 46 µM | Potency [7] | Potency [8] | Potency [12] | outcome [13]

CC(=O)NCCNc1ncnc2ccc(-c3ccccc3Cl)cc12
inactive: Potency [1] > 11.4 µM | activity change, negative = inhibition [3] -0.746% | activity, negative = inhibition [4] -1.74% | Potency [5] > 46 µM | Potency [6] > 46 µM | Potency [7] | Potency [9] | Potency [12] | outcome [13]
active: Potency [10] 15.8 µM | Potency [11] 15.8 µM

COc1ccccc1CNc1ccnc(-c2ccccc2CN(C)C)n1
inactive: activity change, negative = inhibition [3] -25.2% | activity, negative = inhibition [4] 3.25% | Potency [5] > 46 µM | Potency [6] > 46 µM | Potency [7] | Potency [10] | Potency [11] | Potency [12] | outcome [13]

CN1CCN(c2ncc3ncc(=O)n(CCc4ccccc4)c3n2)CC1
active: Potency [2] 3.98 µM | Potency [14] 6.31 µM | Potency [10] 25.1 µM | Potency [11] 15.8 µM
inactive: Potency [1] > 11.4 µM | activity change, negative = inhibition [3] -2.1% | activity, negative = inhibition [4] 9.6% | Potency [5] > 9.22 µM | Potency [6] > 46 µM | Potency [7] | Potency [8] | Potency [9] | Potency [12] | outcome [13]

CN(C)c1ccc(-c2cncnc2Nc2ccccc2)cc1
inactive: Potency [1] > 11.4 µM | activity change, negative = inhibition [15] -29.4% | activity change, negative = inhibition [3] -2.66% | activity, negative = inhibition [4] -12% | Potency [5] > 46 µM | Potency [6] > 46 µM | Potency [9] | Potency [17] | Potency [12] | outcome [13]
active: Potency [2] 0.398 µM | Potency [16] 0.631 µM | Potency [14] 0.316 µM | Potency [10] 22.4 µM
